SMILES strings stand for the structures. About 83,000 compounds went through this panel and 20% of them were active in at least one assay; those are over-represented in the sample as a whole.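 Compound tested at a single concentration for 48 hours in 96-well plates; a percent growth value below 10 was scored as active.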 A number with no mark means an inactive call. The source made the active and inactive calls.

The assay relates to HS 578T breast. As to the kind of experiment: NCI-60 one-dose screen, 48 h (100 = growth as untreated, 0 = no growth, -100 = all killed). The conditions noted are these: 10 µM unless noted. The protocol: Growth inhibition of the HS 578T human tumor cell line is measured as a screen for anti-cancer activity. Cells are grown in 96 well plates and exposed to the test compound for 48 hours. Compounds are tested at a single concentration, which is 10^-5 M for most compounds. The reported endpoint is percent growth (GI% or GIPRCNT), where numbers from 0 - 100% represent growth inhibition, and numbers from -100% - 0 represent cell death. For example, a value of 40 represents 60% growth inhibition. A value of 0 means no net growth occurred over the course of the experiment. A value of -40 indicates 40% of cells at the beginning of the experiment died by the end of the experiment. A value of -100 means all cells are dead at the end of the experiment.
NCI-60 Human Tumor Cell Lines Screen was performed using the standard one-dose NCI protocol, which is described in more detail at https://dtp.cancer.gov/discovery_development/nci-60/default.htm.
Compounds with GIPRCNT values below 10 were considered active. Activity score was based on GIPRCNT using the following formula: […]
Score is 0 for GIPRCNT values of 100 or above, 50 for GIPRCNT values of 0, and 100 for GIPRCNT values of -100.
In the case of `Cc1cc(O)c(C2=NN(c3ccc(S(N)(=O)=O)cc3)C(c3ccccc3Cl)C2)cc1Cl` (stereo not given), the growth was -4.47% (active). In the case of `CCn1c(C)nc2cc(C(N)=O)ccc21`, the growth was 108%. `O=C(c1ccccc1)c1c(/C=C/c2ccccc2)nc2ccccc2c1/C=C/c1ccc(Br)cc1`: the growth was 91.3%.

Consider `Cc1c(O)cc(-c2cnc(N/N=C\c3ccc(Cl)cc3)s2)c(O)c1C`, for which the growth was 77.6%. Regarding `CC(=O)N1N=C(c2ccc(Nc3nc(Nc4ccc(F)cc4)nc(Nc4ccc(F)cc4)n3)cc2)CC1c1cccc([N+](=O)[O-])c1` (stereo not given), the growth was 96.5%.

On to `COc1cccc(C(=O)NCCCNc2cc(-c3cn(-c4ccccc4)nc3-c3cccc(OC)c3)ccn2)c1`, for which the growth is 47.5%. The value for `COc1cccc(-c2nn(-c3ccccc3)cc2-c2ccnc(NCCNC(=O)Nc3ccc(Cl)c(Cl)c3)c2)c1` was -22.1% (active). Consider `COc1ccc(OC)c2c1[nH]c(=O)c1c3ncccc3cn21`, for which the growth is 69.2%. On to `COC(=O)/C=C1\S/C(=N\NS(=O)(=O)c2ccc(C)cc2)N(c2ccccc2)C1=O`, for which the growth is 98.9%.

As for `CC(C)(C)n1cc(-c2ccnc(NCCCNS(=O)(=O)c3ccccc3)c2)c(-c2ccccc2)n1`, the growth was 96%. For the molecule `Cc1cc(NCCCCNc2ccnc3cc(Cl)ccc23)nc(Nc2ccc(C(=O)N3CCCC3)cc2)n1`, the growth is 89.8%. For `COc1ccc(C(=O)Nn2c(NCC(=O)N3c4ccccc4Sc4ccccc43)nnc2-c2ccc(O)cc2)cc1`, the growth is 106%. Turning to `CN1CCN(C(=O)c2c3c(n4ccccc24)C(=O)c2ncccc2C3=O)CC1`, the growth is 52.5%. The value for `COc1ccc2c(c1)[nH]c(=O)c1c3cccnc3cn21` was 49.6%; that for `COc1cc(N2C(=O)c3nccnc3C2=O)cc(OC)c1OC` was 104%. The value for `COCN1CCC2N(COC)CCC3N(COC)CCC1N23` (stereo not given) was 124%; that for `Cc1cc(=O)[nH]c(N=Nc2c(O)[nH]c3ccccc23)n1` was 122%; that for `COc1ccc(C2CC(c3cccc(OC)c3)=NN2C(=O)c2cc(OC)c(OC)c(OC)c2)cc1` (stereo not given) was -13.5% (active). Next, `O=S(=O)(O)c1ccc(N/N=C/c2ccccc2Cl)cc1`: 111%; `CCOc1c(C#N)nnc2c(C#N)c(NC(=O)c3ccccc3)nn12`: 99.8%.

As to `COC(=O)[C@]12CC[C@@H](C)[C@H](C)[C@@H]1C1=CC[C@@H]3[C@@]4(C)C(C=O)=C[C@@](C)(CO)[C@@H]4[C@H](O)C[C@@]3(C)[C@]1(C)CC2`, the growth is -15.6% (active). Next, `CCCCCCCCCCCCCCCCCCOc1ccc(CC(=O)OCC[N+]2(C)CCCC2)cc1`: 95%; `CCCCC1CCCCN1C(=O)OCC` (stereo not given): 116%; `COc1ccc(-c2cc(-c3cc(OC)c(OC)c(OC)c3)c(C#N)c(N3CCOCC3)n2)cc1O`: 41.7%. In the case of `Cc1ccc(N(C(=O)CCc2c[nH]c3ccccc23)[C@H](C(=O)Nc2ccc(Cl)cc2)c2cccc([N+](=O)[O-])c2)cc1`, the growth was 82.3%. In the case of `COCCc1ccc(OCC(O)CNC(C)C)cc1` (stereo not given), the growth is 101%. Take `COc1cccc(-c2nn(-c3ccccc3)cc2-c2ccnc(NCCCNC(=O)Nc3ccc(Cl)c(Cl)c3)c2)c1`: the growth is -26.1% (active).

For the molecule `O=Cc1ccc(O)c2ncccc12`, the growth is 41.6%. The value for `COC(=O)[C@]12CC[C@@H](C)[C@H](C)[C@@H]1C1=CC[C@@H]3[C@@]4(C)C(C=O)=C[C@@](C)(COC(=O)/C=C/c5ccccc5)[C@@H]4[C@H](O)C[C@@]3(C)[C@]1(C)CC2` was -8.26% (active); that for `CN(C)CC1=NC2SC=C(c3ccccc3)C2C(=O)N1CC#N` (stereo not given) was 118%. Regarding `O=C(c1ccccc1)c1c(/C=C/c2ccc(Cl)cc2)nc2ccccc2c1/C=C/c1cccs1`, the growth is 106%. In the case of `O=C1NC(=Nc2ccc(Cl)cc2)S/C1=C\c1cn(-c2ccccc2)nc1-c1ccccc1`, the growth is 71%. Next, `O=c1[nH][n+](-c2ccc(Cl)cc2)no1`: 98.5%; `N=c1sc(Cc2ccc(Cl)cc2)cn1CC(=O)c1ccc(F)cc1`: 96.9%. Next, `Cc1cccc(NC(=O)CSc2nc3ccccc3[nH]2)c1`: 90.7%; `CC1CC(C(C)(C)C)C(=O)C(C(C)(C)C)C1` (stereo not given): 106%. In the case of `CCN(CC)S(=O)(=O)c1cccc(-c2ccc3c(NC(=O)C4CC4)n[nH]c3c2)c1`, the growth is 23.8% [6.25 µM].

`C[C@@H]1N=C(c2ccc3ccccc3n2)Nc2nc3ccccn3c2C1=O`: the growth is 97.7%. The value for `Nc1nc(N)c2c(n1)NC(c1ccccc1)C1CCc3ccccc3C1=N2` (stereo not given) was 71.2%. Consider `CCCCNC(=O)Oc1ccc2c(=O)c3sc4c(=O)c5ccccc5c(=O)c4c3c(=O)c2c1`, for which the growth was 2.8% (active).

For the origin of these results see PubChem BioAssay (NCI).
